We go through 6 compounds from PubChem BioAssay (NCATS).

The target in test [1] is Thyrotropin receptor (Homo sapiens) (UniProt P16473). Description: qHTS Assay for Antagonists of the Thyroid Stimulating Hormone Receptor (AID 488980). Note: series mostly up to about 58 µM; 0% is about no effect. The procedure, abridged: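 Inhibition of TSH-stimulated cAMP accumulation was quantified by homogeneous time-resolved FRET in TSHR-transfected HEK293 cells. Agonist: TSH, 4 nM final (EC80).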
(qHTS replaces the single test concentration by a dilution series.)

Test [2] has as its target D(1A) dopamine receptor (Homo sapiens) (UniProt P21728). Put plainly: HTS Assay for Allosteric Agonists of the Human D1 Dopamine Receptor: Primary Screen for Agonists (AID 488981). Note: 0% is about no effect. Put shortly:
(§1)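 Tetracycline-induced HEK293 T-REx cells force-coupled to calcium signalling were incubated overnight at 30 C and dye-loaded at room temperature. Calcium flux over 180 s after compound addition flagged agonists; a further 180 s read after EC20 dopamine flagged potentiators.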

Test [3] shares this target. Description: HTS Assay for Allosteric Agonists of the Human D1 Dopamine Receptor: Primary Screen for Potentiators (AID 488982). Note: 0% is about no effect. Put shortly: as §1
Test [4] has the same target. Description: HTS Assay for Allosteric Agonists of the Human D1 Dopamine Receptor: Primary Screen for Antagonists (AID 488983).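 Note: calcium flux response to an EC80 dopamine challenge measured with no-wash dye; % is set by controls: 0 for no effect and ±100 for the full control effect; nearly all actives have a fitted effect of over 65% in size.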 The procedure, abridged: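 Screening of inducible HEK293 T-REx D1 cells: compound first, EC80 dopamine 180 s later, each phase read kinetically for calcium over 180 s.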
The nature of test [5]: Validation screen for small molecules that induce genotoxicity in human embryonic kidney (HEK293T) cells expressing luciferase-tagged ELG1 (AID 493106). Note: 0% is about no effect. The procedure, abridged:
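Reporter-gene quantitative HTS in HEK293T cells carrying luciferase-tagged ELG1, whose level climbs under genotoxic stress. Compound exposure lasts 16 hr at 37 °C before luciferase detection.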

For test [6], the target named is ATPase family AAA domain-containing protein 5 (Homo sapiens) (UniProt Q96QE3). Description: Validation screen for small molecules that inhibit ELG1-dependent DNA repair in human embryonic kidney (HEK293T) cells expressing luciferase-tagged ELG1 (AID 493107).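 Note: cells co-treated with the DNA-damaging agent 5-fluorouridine alongside compound; series mostly up to about 46 µM; % is set by controls: 0 for no effect and ±100 for the full control effect; inhibitors lower the ELG1-luciferase luminescence signal; nearly all actives have a fitted effect of over 70% in size.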 Put shortly: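 Quantitative HTS in HEK293T cells carrying luciferase-tagged ELG1, stimulated with 5-fluorouridine alongside compound for 16 hr. Loss of luciferase signal marks inhibition of ELG1 response.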
ATPase family AAA domain-containing protein 5 (Homo sapiens), sequence (Q96QE3 whole entry, looked up, the tested form may be a part): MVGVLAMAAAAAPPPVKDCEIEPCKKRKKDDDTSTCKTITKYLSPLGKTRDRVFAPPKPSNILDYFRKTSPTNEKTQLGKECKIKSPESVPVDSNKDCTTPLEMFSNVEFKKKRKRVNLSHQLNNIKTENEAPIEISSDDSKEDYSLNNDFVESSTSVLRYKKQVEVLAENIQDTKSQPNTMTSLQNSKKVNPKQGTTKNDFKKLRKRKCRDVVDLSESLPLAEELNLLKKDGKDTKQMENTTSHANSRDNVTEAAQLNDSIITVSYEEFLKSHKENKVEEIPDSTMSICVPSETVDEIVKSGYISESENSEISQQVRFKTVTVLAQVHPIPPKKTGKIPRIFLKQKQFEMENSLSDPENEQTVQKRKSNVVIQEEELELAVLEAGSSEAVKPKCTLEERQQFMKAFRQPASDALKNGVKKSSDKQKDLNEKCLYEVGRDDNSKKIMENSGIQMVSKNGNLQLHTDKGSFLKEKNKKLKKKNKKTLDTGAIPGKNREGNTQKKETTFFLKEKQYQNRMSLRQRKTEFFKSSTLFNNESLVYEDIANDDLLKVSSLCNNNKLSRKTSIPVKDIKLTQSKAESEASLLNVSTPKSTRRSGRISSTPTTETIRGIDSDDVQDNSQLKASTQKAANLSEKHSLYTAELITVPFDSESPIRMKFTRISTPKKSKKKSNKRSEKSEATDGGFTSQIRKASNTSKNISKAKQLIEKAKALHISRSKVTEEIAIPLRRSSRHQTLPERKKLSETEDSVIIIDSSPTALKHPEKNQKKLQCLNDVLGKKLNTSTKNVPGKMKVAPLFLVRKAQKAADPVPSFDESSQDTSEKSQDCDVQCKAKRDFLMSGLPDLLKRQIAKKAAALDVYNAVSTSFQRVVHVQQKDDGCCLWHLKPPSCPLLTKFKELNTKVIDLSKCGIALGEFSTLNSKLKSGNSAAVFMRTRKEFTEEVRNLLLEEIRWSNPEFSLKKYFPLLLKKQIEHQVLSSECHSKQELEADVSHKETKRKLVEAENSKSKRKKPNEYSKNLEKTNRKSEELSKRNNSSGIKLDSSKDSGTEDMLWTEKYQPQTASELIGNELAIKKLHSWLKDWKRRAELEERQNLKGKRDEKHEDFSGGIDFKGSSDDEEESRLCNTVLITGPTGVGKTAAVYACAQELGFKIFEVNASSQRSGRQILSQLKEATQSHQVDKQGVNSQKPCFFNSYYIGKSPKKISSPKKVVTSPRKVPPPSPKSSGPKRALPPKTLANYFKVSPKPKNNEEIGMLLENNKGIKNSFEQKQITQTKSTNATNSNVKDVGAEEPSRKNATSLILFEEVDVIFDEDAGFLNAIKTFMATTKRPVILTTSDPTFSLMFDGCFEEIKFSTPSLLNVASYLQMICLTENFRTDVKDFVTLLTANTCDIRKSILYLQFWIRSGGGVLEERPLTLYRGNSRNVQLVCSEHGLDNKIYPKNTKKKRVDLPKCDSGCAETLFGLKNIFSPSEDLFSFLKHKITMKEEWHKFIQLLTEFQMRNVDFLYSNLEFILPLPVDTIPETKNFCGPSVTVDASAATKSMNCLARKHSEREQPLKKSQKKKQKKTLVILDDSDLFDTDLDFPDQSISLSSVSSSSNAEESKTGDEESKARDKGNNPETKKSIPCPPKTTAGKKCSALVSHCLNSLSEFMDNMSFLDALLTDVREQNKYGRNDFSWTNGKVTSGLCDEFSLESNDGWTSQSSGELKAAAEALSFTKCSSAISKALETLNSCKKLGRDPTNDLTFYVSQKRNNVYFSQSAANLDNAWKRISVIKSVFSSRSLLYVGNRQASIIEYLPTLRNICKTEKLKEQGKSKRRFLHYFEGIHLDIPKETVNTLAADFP

The target of test [7] is Thyrotropin-releasing hormone receptor (Homo sapiens) (UniProt P34981). Put plainly: qHTS for Small Molecule Agonists and Allosteric Enhancers of Human TRH Receptor: Validation Screen for Agonists (AID 493127;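 active = calcium activation more than 3 SD above the typical response in the agonist read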;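 note: intracellular calcium rise by fluo-8 fluorescence before TRH EC20 addition; 0% is about no effect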). The following applies: TRH receptor agonist cell assay; at 2 µM; stronger effect = higher value. The procedure, abridged: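 Gq-coupled calcium mobilization in TRHR cells after compound addition, monitored kinetically with fluo-8 dye on an FDSS reader.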
Thyrotropin-releasing hormone receptor (Homo sapiens), sequence (P34981 whole entry, looked up): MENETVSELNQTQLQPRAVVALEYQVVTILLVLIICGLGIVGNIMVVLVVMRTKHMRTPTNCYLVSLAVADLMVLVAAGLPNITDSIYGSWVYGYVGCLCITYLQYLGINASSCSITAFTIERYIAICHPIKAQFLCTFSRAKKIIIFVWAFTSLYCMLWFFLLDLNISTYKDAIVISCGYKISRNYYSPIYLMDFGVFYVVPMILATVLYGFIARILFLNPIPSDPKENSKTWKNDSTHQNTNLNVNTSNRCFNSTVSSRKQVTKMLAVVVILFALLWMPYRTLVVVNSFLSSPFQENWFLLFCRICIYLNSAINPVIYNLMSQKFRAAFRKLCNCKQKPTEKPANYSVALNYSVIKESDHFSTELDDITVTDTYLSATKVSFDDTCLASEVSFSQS

Test [8] in a line: Nrf2 qHTS screen for inhibitors: Validation (AID 493153; active = well fitted inhibition curve with a large enough effect in the main read-out, with a control signal flat, not every such curve was filed as active). The following applies: Potency: luciferase luminescence; viability change: measured here: cytotoxicity max response. Put shortly:
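Dose-response validation uses reporter A549 cells with firefly luciferase under an antioxidant response element. Compounds stay on cells 18-24 h at 37°C, and luminescence indicates Nrf2-driven transcription.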

The nature of test [9]: qHTS for Inhibitors of Cell Surface uPA Generation: Validation Assay (AID 493164).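 Note: RAW 264.7 macrophage cells exposed to compound for 18 h; 0% is about no effect.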 Put shortly:
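RAW 264.7, 4000 cells/well, o/n plating; cpd 7-pt 1:5 dilution 2.45 nM–38.3 uM final; 18 h, 37 C/5% CO2; ATP-Lite, 5 s luminescence exposure.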

The target of test [10] is Galactokinase (Homo sapiens) (UniProt P51570). Put plainly: qHTS Validation Assay for Inhibitors of Human Galactokinase (GALK) (AID 493189). Note: 0% is about no effect. The procedure, abridged: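 Enzyme activity is inferred from ATP consumption: human GALK phosphorylates galactose (100 uM) using 35 uM ATP for 1 h at room temperature, and luciferase-based Kinase-Glo Plus reports unconsumed ATP.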
Galactokinase (Homo sapiens), sequence (P51570 whole entry, looked up): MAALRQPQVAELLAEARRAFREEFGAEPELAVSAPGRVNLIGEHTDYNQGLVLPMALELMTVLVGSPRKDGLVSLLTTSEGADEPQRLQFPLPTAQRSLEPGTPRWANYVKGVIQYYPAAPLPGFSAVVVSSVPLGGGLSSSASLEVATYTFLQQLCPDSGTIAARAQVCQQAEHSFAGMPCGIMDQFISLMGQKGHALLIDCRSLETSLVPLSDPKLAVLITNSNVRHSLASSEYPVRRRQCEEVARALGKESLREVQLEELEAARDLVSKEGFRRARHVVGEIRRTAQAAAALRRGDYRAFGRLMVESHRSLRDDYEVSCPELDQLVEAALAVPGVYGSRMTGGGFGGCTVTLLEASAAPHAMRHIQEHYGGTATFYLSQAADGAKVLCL
Test [11] in a line: Validation screen for small molecules that induce DNA re-replication in SW480 colon adenocarcinoma cells (AID 504364). Note: 0% is about no effect. Put shortly: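 Cells are treated 48 hr with test compound, stained 40 min with Hoechst at 37 C, and scanned for nuclear fluorescence; compounds inducing re-replication increase nuclei with elevated intensity.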
The target in test [12] is Peptidyl-prolyl cis-trans isomerase NIMA-interacting 1 (Homo sapiens) (UniProt Q13526). Put plainly: qHTS Validation Assay to Find Inhibitors of Pin1 (AID 504536; active = well fitted inhibition curve with a large enough effect in the polarisation, with a control signal flat, not every such curve was filed as active; the % refers to the polarisation;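 note: 0% = full Pin1 enzyme wells and -100% = no-enzyme wells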). The procedure, abridged:
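Fluorescence polarization competition: compounds (titration) displace HiFluor-488-labeled Pin1-1b peptide from Pin1 (0.3 uM final) in pH 7.5 HEPES buffer with DTT, 10 min at room temperature; %Activity normalized to no-enzyme wells, curves fitted.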

For test [13], the target named is Phosphoglycerate kinase, glycosomal (Trypanosoma brucei brucei) (UniProt P07378). Description: qHTS Validation Assay to Find Inhibitors of Phosphoglycerate Kinase (AID 504547).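 Note: control wells lack PGK and mark full inhibition.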 The procedure, abridged:
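Substrate/PGK mix plus compound; reaction started with GAPDH (100nM final) to form 1,3-BPG; 60 min RT; Kinase-Glo Plus 10 min; luminescence. TEA 100mM pH 7.6, MgCl2 5mM, Tween-20 0.01%.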

Test [14] concerns the target phosphoglycerate mutase (Leishmania major) (UniProt Q4Q090). Put plainly: qHTS Validation Assay to Find Inhibitors of Phosphoglycerate Mutase (AID 504548).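 Note: end-point luminescence from Kinase-GloPlus after the PGAM reaction; series mostly up to about 58 µM; % is set by controls: 0 for no effect and ±100 for the full control effect.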 The following applies: Potency: inhibition qHTS. The procedure, abridged: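 Inhibition of L. major PGAM was assessed by Kinase-GloPlus luminescence following a 45-minute room-temperature reaction with enzyme at 1.25nM final.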

Test [15] in a line: qHTS for Inhibitors of ATXN expression: Validation of Cytotoxic Assay (AID 588349).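 Note: cells exposed to compound for 72 hr; % is set by controls: 0 for no effect and ±100 for the full control effect.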 The procedure, abridged: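 HEK293, compound dose series, 72 hr / 37 degrees C; viability via CellTiter Glo (intracellular ATP).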
The target in test [16] is Ubiquitin carboxyl-terminal hydrolase 1 (Homo sapiens) (UniProt O94782). Description: Inhibitors of USP1/UAF1: Pilot qHTS (AID 504865).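 Note: rhodamine fluorescence freed from ubiquitin-rhodamine substrate followed over time; top concentration of the series differs between compounds; % is set by controls: 0 for no effect and ±100 for the full control effect; nearly all actives have a fitted effect of over 35% in size.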 Put shortly:
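Enzyme-free wells gave the negative control, while test wells held 1nM USP1/UAF1 preincubated with compound for 15 min at room temperature. Ub-Rho at 150nM final started the reaction, and fluorescence at 480/540 nm was recorded kinetically.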

The nature of test [17]: qHTS for Inhibitors of ATXN expression: Validation (AID 588378). Note: series mostly up to about 57 µM; % is set by controls: 0 for no effect and ±100 for the full control effect; nearly all actives have a fitted effect of over 75% in size. The procedure, abridged:
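After a 2 h attachment and 24 h compound incubation, HEK293-ATXN2-FFLuc wells are read for fluorescence at 405 nm excitation/525 nm emission as a viability measure, then for Bright-Glo luminescence reflecting ATXN2 expression.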

The target of test [18] is Transient receptor potential cation channel subfamily V member 1 (Homo sapiens) (UniProt Q8NER1). Put plainly: HTS Assay for Compounds that Act as Enhancers of the Vanilloid Receptor 1 (AID 488979). Note: 0% is about no effect. The procedure, abridged:
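TRPV1-expressing cells loaded with Fluo-8 calcium dye; compounds added and calcium influx read kinetically for 3 min (agonist phase), then capsaicin at EC20 added and read 2 min more for enhancement. Fluorescence ex 480/em 520 nm.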

Records with an inconclusive call do not appear. Calls of active or inactive are those of the source. Unless noted, calls come from the whole dose curve; as a rule, active = well fitted curve in the direction sought with a large enough effect; inconclusive = small, poorly fitted or top-dose-only effect, or another doubt; inactive = no such curve, though single readings can be large; an effect the other way counts as inactive or inconclusive.

Phosphoglycerate kinase, glycosomal (Trypanosoma brucei brucei), sequence (P07378 whole entry, looked up): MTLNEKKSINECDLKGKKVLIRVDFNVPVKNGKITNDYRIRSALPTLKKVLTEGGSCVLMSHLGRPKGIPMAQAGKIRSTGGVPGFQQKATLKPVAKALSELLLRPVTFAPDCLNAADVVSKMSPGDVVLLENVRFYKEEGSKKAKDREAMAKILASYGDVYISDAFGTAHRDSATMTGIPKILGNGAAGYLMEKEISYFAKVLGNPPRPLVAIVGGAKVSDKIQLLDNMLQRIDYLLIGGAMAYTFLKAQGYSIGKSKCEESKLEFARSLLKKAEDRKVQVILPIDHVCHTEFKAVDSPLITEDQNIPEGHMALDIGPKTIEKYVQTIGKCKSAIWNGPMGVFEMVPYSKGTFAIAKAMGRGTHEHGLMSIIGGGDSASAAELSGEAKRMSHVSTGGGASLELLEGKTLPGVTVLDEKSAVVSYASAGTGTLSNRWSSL
Thyrotropin receptor (Homo sapiens), sequence (P16473 whole entry, looked up): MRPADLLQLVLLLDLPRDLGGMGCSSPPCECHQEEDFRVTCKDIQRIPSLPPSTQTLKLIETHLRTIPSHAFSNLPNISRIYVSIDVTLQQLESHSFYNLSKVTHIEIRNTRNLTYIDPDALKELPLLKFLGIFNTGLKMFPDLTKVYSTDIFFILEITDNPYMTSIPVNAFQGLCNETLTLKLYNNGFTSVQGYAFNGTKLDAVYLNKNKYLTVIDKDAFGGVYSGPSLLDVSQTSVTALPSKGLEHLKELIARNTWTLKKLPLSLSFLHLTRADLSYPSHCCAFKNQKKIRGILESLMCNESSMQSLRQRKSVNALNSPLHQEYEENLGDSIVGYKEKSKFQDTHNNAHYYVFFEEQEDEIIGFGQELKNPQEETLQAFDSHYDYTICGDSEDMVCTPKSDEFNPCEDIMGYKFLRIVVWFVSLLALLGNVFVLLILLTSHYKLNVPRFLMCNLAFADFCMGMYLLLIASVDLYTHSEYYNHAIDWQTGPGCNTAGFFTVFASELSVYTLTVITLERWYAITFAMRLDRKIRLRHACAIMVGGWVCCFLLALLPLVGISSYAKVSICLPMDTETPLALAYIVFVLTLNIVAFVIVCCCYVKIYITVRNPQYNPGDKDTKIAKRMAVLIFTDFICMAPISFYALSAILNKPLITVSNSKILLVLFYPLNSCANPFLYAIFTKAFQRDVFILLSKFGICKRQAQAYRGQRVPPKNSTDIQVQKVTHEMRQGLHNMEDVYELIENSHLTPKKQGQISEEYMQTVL
Ubiquitin carboxyl-terminal hydrolase 1 (Homo sapiens), sequence (O94782 whole entry, looked up): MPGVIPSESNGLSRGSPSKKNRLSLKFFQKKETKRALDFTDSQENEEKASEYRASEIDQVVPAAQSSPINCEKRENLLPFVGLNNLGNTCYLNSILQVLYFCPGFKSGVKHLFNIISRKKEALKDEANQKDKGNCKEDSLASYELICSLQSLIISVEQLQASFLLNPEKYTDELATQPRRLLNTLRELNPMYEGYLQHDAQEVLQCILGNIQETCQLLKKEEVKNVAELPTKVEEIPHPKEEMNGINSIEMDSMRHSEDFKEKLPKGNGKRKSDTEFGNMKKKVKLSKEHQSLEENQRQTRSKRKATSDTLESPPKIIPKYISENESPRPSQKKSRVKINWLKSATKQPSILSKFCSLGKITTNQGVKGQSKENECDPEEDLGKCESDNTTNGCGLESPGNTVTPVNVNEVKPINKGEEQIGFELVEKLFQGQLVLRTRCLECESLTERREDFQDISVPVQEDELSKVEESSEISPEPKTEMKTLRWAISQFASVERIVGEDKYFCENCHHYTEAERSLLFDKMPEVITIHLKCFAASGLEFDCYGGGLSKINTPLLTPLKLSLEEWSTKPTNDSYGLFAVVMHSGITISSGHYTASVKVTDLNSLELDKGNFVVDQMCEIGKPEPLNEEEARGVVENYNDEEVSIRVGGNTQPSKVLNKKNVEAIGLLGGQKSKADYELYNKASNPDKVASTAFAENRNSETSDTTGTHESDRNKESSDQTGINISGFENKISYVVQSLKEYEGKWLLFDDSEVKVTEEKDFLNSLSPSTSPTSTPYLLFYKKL
D(1A) dopamine receptor (Homo sapiens), sequence (P21728 whole entry, looked up): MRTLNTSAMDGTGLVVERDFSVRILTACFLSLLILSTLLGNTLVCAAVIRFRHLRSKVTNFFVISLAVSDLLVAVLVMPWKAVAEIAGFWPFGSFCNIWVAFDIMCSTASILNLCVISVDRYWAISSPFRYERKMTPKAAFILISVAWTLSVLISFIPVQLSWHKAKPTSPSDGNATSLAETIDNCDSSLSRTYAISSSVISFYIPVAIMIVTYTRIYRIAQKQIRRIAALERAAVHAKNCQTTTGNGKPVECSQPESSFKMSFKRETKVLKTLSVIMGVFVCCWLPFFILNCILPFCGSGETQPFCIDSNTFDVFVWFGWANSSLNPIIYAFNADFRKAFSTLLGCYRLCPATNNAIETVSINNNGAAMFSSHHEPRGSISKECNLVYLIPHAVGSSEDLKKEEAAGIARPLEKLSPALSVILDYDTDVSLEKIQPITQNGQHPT

As for `Cn1cc(C(=O)OCC2CCN(CCNS(C)(=O)=O)CC2)c2ccccc21`, the call in test [1] and in test [9] was inactive. The Potency result in [2], in test [3], in [4], in test [5], in test [6] and in test [8] was “inactive” in each case. Besides, the Potency entry in test [10], in [11], in test [12], in [13], in [14] and in test [15] was “inactive” in each case. Also, the activation in [7] was 0.688% (inactive). Moreover, the viability change in [8] was -0.747%.
Take `O=C(O)CCC(=O)N1CCCC1C(=O)O` (configuration not stated): the compound was called inactive in test [1] and in test [9]. Besides, the Potency entry in test [2], in test [3], in test [4], in test [5], in [8] and in [10] was “inactive” in each case. Moreover, the Potency result in [11], in [12], in test [13], in test [16], in test [15] and in test [17] was “inactive” in each case. Also, the activation in test [7] was -0.312% (inactive). Besides, the viability change in [8] is -2.91%.
As to `CC(=O)[C@H]1CCC2C3CC=C4C[C@@H](OS(=O)(=O)O)CC[C@]4(C)C3CC[C@@]21C` (some centres not stated), the result in test [1] and in test [9] was inactive. The Potency result in test [2], in test [3], in test [4], in test [5], in test [8] and in test [10] was “inactive” each time. Moreover, the Potency result in test [12], in test [13], in [14], in test [16], in [15] and in test [17] was “inactive” in each case. Further, in test [7], the activation was -0.125% (inactive). Further, in test [8], the viability change stood at 2.24%.
As to `COc1cc(N)c(Cl)cc1C(=O)OCCN1CCCCC1`, the outcome in test [1] and in test [9] was inactive. In addition, the Potency entry in test [2], in test [3], in test [4], in test [5], in test [6] and in test [8] was “inactive” throughout. The Potency entry in [10], in test [12], in test [13], in [16], in test [15] and in test [17] was “inactive” throughout. In test [7], the activation was -2.44% (inactive). In test [8], the viability change is -3.02%.
As to `C=CCN1CCc2c(cc(O)c(O)c2Cl)C(c2ccccc2)C1` (configuration not stated), the result in test [18] and in [1] was inactive. In addition, the Potency result in [3], in test [6], in test [8], in test [10], in [12] and in [13] was “inactive” throughout. Besides, the Potency entry in test [16] was “inactive”. The activation in [7] was -5.75% (inactive). The viability change in test [8] is -2.43%.
Take `O=C(c1ccc2c(c1)OCCO2)N1CCCCC1`: the result in test [1] and in test [9] was inactive. Also, the Potency result in test [2], in test [3], in test [4], in test [5], in test [8] and in test [10] was “inactive” throughout. In addition, the Potency entry in [11], in test [12], in [13], in test [14], in test [16] and in test [15] was “inactive” each time. For the same compound, in test [17], the Potency result is “inactive”. Also, the activation in test [7] is -0.312% (inactive). Besides, the viability change in test [8] was 1.66%.
